The text below walks through data of PubChem BioAssay (Tox21).

Assay [1] concerns the target Progesterone receptor (Homo sapiens) (UniProt P06401). As to the kind of experiment: qHTS assay to identify small molecule antagonists of the progesterone receptor (PR) signaling pathway (AID 1346795; active = well fitted inhibition curve with a large enough effect in the signal ratio in the repeat runs, not every such curve was filed as active; the % refers to the signal ratio; note: potency is the fitted concentration of half-maximal effect). The procedure, abridged: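 PR-UAS-bla HEK293T cells with beta-lactamase reporter under UAS control, in 2% charcoal-stripped FBS, treated with compounds plus 1 nM promegestone (R5020, final) for 16 hr at 37C. Read-out: FRET beta-lactamase substrate fluorescence after 2 hr at room temperature.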

Assay [2] in a line: qHTS assay to identify small molecule antagonists of the progesterone receptor (PR) signaling pathway - cell viability counter screen (AID 1346798). For activity change, negative = cytotoxicity: series mostly up to about 92 µM. Note: nearly all actives have a fitted effect of over 50% in size. Note: potency is the fitted concentration of half-maximal effect. The procedure, abridged:
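PR-UAS-bla HEK293T cells, 3,000/well in 2% charcoal-stripped FBS medium, dosed with compounds plus R5020 agonist and incubated 16 h at 37C. Viability then measured in the same wells by CellTiter-Glo luminescence after 30 min at RT.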

Assay [3] can be described thus: qHTS assay to identify small molecule agonists of the progesterone receptor (PR) signaling pathway - cell viability counter screen (AID 1346799; calls by dose curve; note: nearly all actives have a fitted effect of over 45% in size; note: potency is the fitted concentration of half-maximal effect). The procedure, abridged:
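Counter screen in the PR-UAS-bla HEK293T wells (2% charcoal-stripped FBS, 16 h compound exposure at 37 C) after the bla read. CellTiter-Glo added, 30 min at room temperature, luminescence read as cell viability.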
For orientation: In qHTS, concentration-response curves come from the screen itself.

A short description of assay [4]: qHTS assay to identify small molecule antagonists of the TGF-beta/Smad signaling pathway - cell viability counter screen (AID 1346824). Note: nearly all actives have a fitted effect of over 50% in size. A digest of the protocol:
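Cytotoxicity counter-screen run in the same wells as the beta-lactamase Smad reporter read: CellTiter-Glo luminescence after 30 min at room temperature. HEK 293T SBE-bla cells had 5 hr compound exposure at 37 C with TGF-beta1 (0.25 ng/mL stock).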

Assay [5] is described as follows: qHTS assay to identify small molecule agonists of the TGF-beta/Smad signaling pathway - cell viability counter screen (AID 1346829). For activity change, negative = cytotoxicity: top concentration of the series differs between compounds. Note: nearly all actives have a fitted effect of over 45% in size. Note: potency is the fitted concentration of half-maximal effect. A digest of the protocol:
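HEK 293T SBE-bla line, 5 hr compound exposure at 37 C, multiplexed CellTiter-Glo viability read by luminescence.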

Assay [6] is described as follows: qHTS assay to identify small molecule agonists of the TGF-beta/Smad signaling pathway (AID 1346859; active = well fitted activation curve with a large enough effect in the signal ratio in the repeat runs, not every such curve was filed as active; the % refers to the signal ratio; note: series mostly up to about 77 µM). The procedure, abridged: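 SBE-bla HEK293T cells plated overnight, then compound exposure for 5 h at 37 C. Beta-lactamase reporter read with LiveBLAzer B/G FRET substrate after 2 h at room temperature, fluorescence at 405 nm excitation, 460/530 nm emission.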
The target of assay [7] is Thyrotropin-releasing hormone receptor (Homo sapiens) (UniProt P34981). As to the kind of experiment: qHTS assay to identify small molecule antagonists of the thyrotropin-releasing hormone receptor (TRHR) signaling pathway (AID 1346877; active = well fitted inhibition curve with a large enough effect in the repeat runs, not every such curve was filed as active; note: potency is the fitted concentration of half-maximal effect; for activity, negative = inhibition: series mostly up to about 51 µM). The procedure, abridged:
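Antagonism is measured as suppression of the calcium response to 1 nM TRH in TRHR-HEK293 cells that have been dye-loaded for 2 h at 37 °C after overnight plating. Each compound is tested at 15 concentrations in triplicate.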

For assay [8] the target is unchanged. Put plainly: qHTS assay to identify small molecule agonists of the thyrotropin-releasing hormone receptor (TRHR) signaling pathway (AID 1346891; calls by dose curve; note: potency is the fitted concentration of half-maximal effect; for activation: series mostly up to about 58 µM). The procedure, abridged: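 HEK293 cells expressing TRHR plated 18 h at 37 C/5% CO2, calcium dye-loaded 2 h at 37 C, then compound added (agonist mode); kinetic calcium fluorescence read 3 min at 1 s intervals; 15 concentrations in triplicate.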

A short description of assay [9]: Human pregnane X receptor (PXR) small molecule agonists, qHTS cell viability counter screen (AID 1346977). Note: nearly all actives have a fitted effect of over 50% in size. Note: potency is the fitted concentration of half-maximal effect. A digest of the protocol: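 PXR-Luc HepG2 cells (2,000/well, 5% charcoal-stripped FBS) preincubated 5 hr, then exposed to compounds 24 hr at 37 C. Viability read in the same wells by CellTiter-Fluor fluorescence, reagent added at 23 hr, 1 hr incubation.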
The target in assay [10] is Progesterone receptor (Homo sapiens) (UniProt P06401). As to the kind of experiment: qHTS assay to identify small molecule agonists of the progesterone receptor (PR) signaling pathway (AID 1346784; calls by dose curve; note: nearly all actives have a fitted effect of over 30% in size). A digest of the protocol: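 PR-UAS-bla HEK 293T cells (beta-lactamase reporter under UAS) in 2% charcoal-stripped FBS, dosed with 23 nL compound after 6 hr, incubated 16hr at 37C. LiveBLAzer B/G FRET substrate added, fluorescence read after 2 hours.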

SMILES strings stand for the structures. Several values for one entry are separate records, joined by “and”; a condition that tells them apart may be missing. Equal entries are not always repeated. Inconclusive results are not listed. The source holds several records for some structures; these can differ, active in one and inactive in another. Activity calls are given as the source filed them. Unless noted, calls come from the whole dose curve; as a rule, active = well fitted curve in the direction sought with a large enough effect in the repeat runs; inconclusive = weak or mixed curves; inactive = no such curve, though single readings can be large; an effect the other way counts as inactive or inconclusive.
% is set by controls: 0 for no effect and ±100 for the full control effect.

Chain of Progesterone receptor (Homo sapiens) (P06401 whole entry, looked up): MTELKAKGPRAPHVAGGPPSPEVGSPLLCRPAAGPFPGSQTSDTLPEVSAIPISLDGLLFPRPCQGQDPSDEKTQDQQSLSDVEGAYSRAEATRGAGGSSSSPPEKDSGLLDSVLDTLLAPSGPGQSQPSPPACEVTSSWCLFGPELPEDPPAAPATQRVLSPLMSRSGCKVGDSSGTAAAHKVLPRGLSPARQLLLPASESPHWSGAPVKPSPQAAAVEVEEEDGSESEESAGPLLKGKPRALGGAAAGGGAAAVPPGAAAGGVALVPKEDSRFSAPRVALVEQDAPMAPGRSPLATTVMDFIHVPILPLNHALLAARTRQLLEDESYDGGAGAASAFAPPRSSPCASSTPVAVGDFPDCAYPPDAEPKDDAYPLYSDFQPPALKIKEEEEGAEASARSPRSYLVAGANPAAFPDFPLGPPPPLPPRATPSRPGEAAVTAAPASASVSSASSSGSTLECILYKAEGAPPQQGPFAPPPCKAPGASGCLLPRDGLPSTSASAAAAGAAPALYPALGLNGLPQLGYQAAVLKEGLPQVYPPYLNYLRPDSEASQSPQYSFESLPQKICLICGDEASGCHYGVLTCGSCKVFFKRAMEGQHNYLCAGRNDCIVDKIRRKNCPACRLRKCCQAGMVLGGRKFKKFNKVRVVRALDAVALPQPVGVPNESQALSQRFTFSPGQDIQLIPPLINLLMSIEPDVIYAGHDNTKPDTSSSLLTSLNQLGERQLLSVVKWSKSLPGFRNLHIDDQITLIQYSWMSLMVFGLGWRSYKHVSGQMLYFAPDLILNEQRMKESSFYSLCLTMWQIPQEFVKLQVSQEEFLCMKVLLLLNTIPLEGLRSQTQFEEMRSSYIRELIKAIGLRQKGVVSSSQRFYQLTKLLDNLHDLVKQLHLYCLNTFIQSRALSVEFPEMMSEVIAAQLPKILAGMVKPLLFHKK
Chain of Thyrotropin-releasing hormone receptor (Homo sapiens) (P34981 whole entry, looked up): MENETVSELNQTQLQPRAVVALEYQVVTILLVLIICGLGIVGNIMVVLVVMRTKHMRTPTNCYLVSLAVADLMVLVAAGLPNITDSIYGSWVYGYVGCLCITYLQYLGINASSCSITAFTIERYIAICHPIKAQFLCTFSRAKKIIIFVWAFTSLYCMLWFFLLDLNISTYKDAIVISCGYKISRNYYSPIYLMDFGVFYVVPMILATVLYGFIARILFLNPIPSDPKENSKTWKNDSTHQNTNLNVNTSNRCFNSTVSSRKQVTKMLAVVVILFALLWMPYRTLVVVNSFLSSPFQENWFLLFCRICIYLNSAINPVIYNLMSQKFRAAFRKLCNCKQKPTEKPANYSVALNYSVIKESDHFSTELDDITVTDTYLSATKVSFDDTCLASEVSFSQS

`CCC(=O)/C=C/C1C(C)=CCCC1(C)C` (stereo unspecified): the Potency entry in assay [1], in assay [2], in [3], in assay [4], in assay [5] and in [7] was “inactive” in each case. In addition, the Potency entry in [8] and in [9] was “inactive” in each case. In addition, the result in assay [6] was inactive.
Regarding `Cc1occc(=O)c1OC(=O)C(C)C`, the Potency result in [1], in [2], in [3], in assay [4], in assay [5] and in assay [7] was “inactive” each time. Besides, the Potency entry in assay [8] and in assay [9] was “inactive” in each case. For the same molecule, the molecule was called inactive in [6].
On to `COC(=O)/C=C/c1ccccc1`, for which the Potency entry in assay [10], in assay [2], in assay [3], in assay [5], in assay [7] and in assay [8] was “inactive” in each case. Moreover, the Potency result in assay [9] was “inactive”.
Regarding `CCCCCC(=O)O[C@]1(C(C)=O)CC[C@H]2[C@@H]3CCC4=CC(=O)CC[C@]4(C)[C@H]3CC[C@@]21C`, the Potency in assay [1] was 21.1 µM (active); in [2] it was 43 µM (active) and 33.5 µM (active); in [9] it was 43 µM (active). For the same molecule, the Potency result in [4], in assay [7] and in [8] was “inactive” in each case.
As to `O=C(OCc1ccccc1)c1ccc(O)cc1`, in [1], the Potency was 34.4 µM (active) and 26.6 µM (active). In addition, the Potency entry in assay [2], in [3], in assay [5], in [7], in assay [8] and in assay [9] was “inactive” in each case.
As for `CCCCC/C=C/CC1CC(=O)OC1=O` (stereo unspecified), the Potency entry in assay [1], in assay [2], in [3], in assay [4], in assay [5] and in assay [7] was “inactive” in each case. Moreover, the Potency entry in [8] and in assay [9] was “inactive” each time. Besides, the result in [6] was inactive.
As for `O=C(Oc1ccccc1)c1ccccc1O`, the Potency entry in assay [1], in assay [2], in assay [3], in assay [4], in [5] and in assay [9] was “inactive” throughout. For the same molecule, the outcome in [6] was inactive.
Turning to `CCCCCCCCCCCCCCCCCl`, in assay [1], the activity change, negative = inhibition was 4.71% [at 18.9 µM] (inactive). Also, the activity change, negative = cytotoxicity is -2.11% [at 18.9 µM] (inactive) in [2], 1.73% [at 15.8 µM] (inactive) in [5] and 0.261% [at 19 µM] (inactive) in assay [9]. In addition, the viability change, negative = cytotoxic in assay [4] is 1.48% [at 15.8 µM] (inactive). Further, the activation in assay [6] was 0.675% [at 15.8 µM] (inactive); in assay [8] it was -0.271% [at 11.8 µM] (inactive). Besides, the activity, negative = inhibition in assay [7] was 3.5% [at 10.5 µM] (inactive).
As for `CC(=O)CC(=O)Nc1ccc2[nH]c(=O)[nH]c2c1`, the Potency result in assay [10], in assay [2], in assay [3], in assay [5], in assay [7] and in assay [8] was “inactive” throughout. Further, the Potency result in [9] was “inactive”.
`CC[C@@H](N)CO`: the Potency result in [1], in assay [2], in assay [3], in assay [4], in assay [5] and in assay [7] was “inactive” throughout. Moreover, the Potency result in assay [8] and in [9] was “inactive” in each case.
As to `Nc1cc(Cl)c(-c2cc(Cl)c(N)cc2Cl)cc1Cl`, the Potency in assay [1] is 2.73 µM (active); in [2], 38.5 µM (active) and 43.3 µM (active); in assay [3] it was 30.6 µM (active) and 21.7 µM (active); in assay [9], 50.1 µM (active) and 68.6 µM (active). Further, in assay [6], the outcome was inactive. In addition, the Potency result in assay [7] and in assay [8] was “inactive” throughout.
As to `Nc1ccc(O)cc1`, the Potency entry in assay [1], in assay [2], in assay [3], in assay [5], in assay [7] and in [8] was “inactive” throughout. In assay [6], the molecule was called inactive. The Potency in [9] was 56.6 µM (active) and inactive.
As for `Oc1c(Cl)cc(Cl)c(Cl)c1Cc1c(O)c(Cl)cc(Cl)c1Cl`, the Potency in assay [1] was 48.6 µM (active); in [2] it was 43.1 µM (active); in [7], 12 µM (active) and 26.9 µM (active); in assay [8], 30.8 µM (active) and 34.7 µM (active) and inactive; in assay [9], 2.72 µM (active) and 1.72 µM (active) and 6.68 µM (active). The Potency entry in assay [4] was “inactive”. Also, the call in assay [6] was inactive.
For the molecule `CC(=O)N[C@@H](CS)C(=O)O`, the Potency entry in assay [10], in assay [2], in [3], in [5] and in [9] was “inactive” throughout.
With `CCCCCCC(O)CCCCCCCCCCC(=O)O` (stereo unspecified), the Potency entry in [10], in assay [4], in assay [5], in [7], in [8] and in [9] was “inactive” each time. The Potency in [3] was 48.7 µM (active) and 15.4 µM (active).
As for `CC(C)(C)NC(=O)[C@@H]1CN(Cc2cccnc2)CCN1C[C@@H](O)C[C@@H](Cc1ccccc1)C(=O)N[C@H]1c2ccccc2C[C@H]1O`, the Potency entry in [1], in [2], in assay [3], in assay [5] and in assay [9] was “inactive” in each case. Moreover, the call in [6] was inactive.
Turning to `CNCCC(Oc1ccc(C(F)(F)F)cc1)c1ccccc1` (stereo unspecified), the Potency in [2] is 60.3 µM (active) and 29.8 µM (active); in assay [3], 30.2 µM (active) and 13.3 µM (active); in assay [9], 24 µM (active) and 26.6 µM (active). The Potency result in assay [4], in assay [5], in [7] and in assay [8] was “inactive” in each case. The molecule was classed as inactive in [6].
For the molecule `c1ccc2c(c1)-c1cccc3c1c-2cc1ccccc13`, the Potency result in assay [2], in assay [3], in [4], in assay [5] and in [9] was “inactive” each time.
Take `CC1=CC(=O)c2ccccc2C1=O`: the Potency result in assay [2], in assay [3], in assay [7] and in assay [8] was “inactive” in each case. Also, the Potency in [5] was 54.9 µM (active); in assay [9], 43.3 µM (active). For the same molecule, in assay [6], the molecule was called inactive.
Take `Oc1c(Cl)cc(Cl)cc1Sc1cc(Cl)cc(Cl)c1O`: the Potency is 21.7 µM (active) and 49.3 µM (active) in assay [1]; 39.6 µM (active) and inactive in assay [8]. In addition, the Potency result in assay [4] and in assay [5] was “inactive” throughout.
`NC(N)=Nc1nc(CSCC/C(N)=N/S(N)(=O)=O)cs1`: the Potency entry in [2], in assay [3], in [5] and in assay [9] was “inactive” throughout.
As for `O`, the Potency entry in assay [2], in assay [3], in [4], in [5], in assay [7] and in assay [8] was “inactive” each time. Moreover, the Potency entry in assay [9] is “inactive”. The molecule was classed as inactive in assay [6].
Take `COc1ccc(COC(C)=O)cc1`: the Potency result in [2], in assay [3], in [4], in assay [5] and in assay [9] was “inactive” each time.
Consider `O=C(O)c1cc(Cl)cc(Cl)c1`, for which the Potency entry in assay [2], in [3], in [4], in [5], in assay [7] and in assay [8] was “inactive” in each case. Further, the Potency result in assay [9] is “inactive”. Also, the result in [6] was inactive.
